# Assay outcomes as filed in PubChem BioAssay.
# Only some compounds are listed: those with a hit (about 1.6% of all), similar ones and a draw of the others.
# Arbovirus anti – arbovirus infection inhibition. 200,000 tested, 0.37% active. AID 1251. inhibition, % at 10 µM. arbovirus infection cell-based antiviral screen; in the data active means inhibition above about 30%
# S1P4 antag – blocks the human S1P4 receptor; S1P4-expressing cells, antagonist mode, reporter read-out; 220,000 tested, 0.26% active; inhibition, % at 4.98 µM; O95977; in the data active means inhibition above about 29%;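 further: 0% = wells stimulated with agonist and 100% = vehicle wells without agonist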
# Redox H2O2 prof – compounds producing H2O2 with reducing agent – biochemical, NIH compound library profiling, artefact control for MLSCN library redox annotation, primary screen; 200,000 tested, 0.03% active; AID 878; activation, % at 10 µM; DTT-dependent redox cycling H2O2, phenol red/HRP absorbance; 100% = 100 µM peroxide control, 0% = buffer;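 active means activation of at least 50% relative to the plate's high and low controls in the primary single-dose screen; inactive means activation below 50%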;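 further: compound incubated with DTT at 0.8 mM final as the reducing agent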
# S1P4 ag – human S1P4 receptor agonism | O95977 | S1P4-expressing cell line, agonist reporter assay | activation, % at 4.98 µM | 220,000 tested, 0.35% active; in the data active means activation above about 11%;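 further: 0% = DMSO vehicle and 100% = reference agonist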
# p97 inhibitor – blocks human p97 ATPase activity. AID 1481. recombinant p97 ATPase, Kinase-Glo ATP luminescence, 3 h. inhibition, % at 8 µM. 220,000 tested, 0.42% active; in the data active means inhibition above about 15%;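 further: 0% = DMSO vehicle and 100% = wells lacking enzyme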
# Target sequence (P55072 whole entry, looked up): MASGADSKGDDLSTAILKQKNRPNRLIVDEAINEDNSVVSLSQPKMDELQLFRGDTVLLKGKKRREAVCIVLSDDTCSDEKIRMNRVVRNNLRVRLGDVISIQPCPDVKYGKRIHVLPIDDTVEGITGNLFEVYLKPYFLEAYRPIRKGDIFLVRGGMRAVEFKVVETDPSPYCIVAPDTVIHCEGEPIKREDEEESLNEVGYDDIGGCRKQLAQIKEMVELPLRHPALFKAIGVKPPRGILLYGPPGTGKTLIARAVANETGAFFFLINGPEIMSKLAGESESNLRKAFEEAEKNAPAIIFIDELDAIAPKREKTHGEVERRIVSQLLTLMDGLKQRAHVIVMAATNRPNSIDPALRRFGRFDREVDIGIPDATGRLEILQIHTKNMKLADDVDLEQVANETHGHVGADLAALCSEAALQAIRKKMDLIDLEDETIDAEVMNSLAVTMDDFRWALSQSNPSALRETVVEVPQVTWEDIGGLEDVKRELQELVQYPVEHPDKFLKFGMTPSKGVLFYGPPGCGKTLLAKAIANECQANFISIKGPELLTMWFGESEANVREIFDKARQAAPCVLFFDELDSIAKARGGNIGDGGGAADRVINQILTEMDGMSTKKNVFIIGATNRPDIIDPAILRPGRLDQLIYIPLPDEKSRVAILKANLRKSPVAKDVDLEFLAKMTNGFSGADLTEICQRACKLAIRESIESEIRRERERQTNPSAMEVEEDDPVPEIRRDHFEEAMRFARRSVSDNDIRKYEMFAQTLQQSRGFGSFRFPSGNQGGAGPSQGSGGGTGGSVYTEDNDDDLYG
# S1P3 antag – blocks the human S1P3 receptor. CHO S1P3 NFAT-BLA reporter, FRET fluorescence, antagonist mode. Q99500. 170,000 tested, 0.27% active. inhibition, % at 4.98 µM. AID 485;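 active means inhibition above the plate cutoff, the mean inhibition of test wells on that plate plus 3 SD, cut at about 28% in these data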;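 further: cells challenged with S1P at its EC80 of 0.8 µM; blue over green emission ratio from cleaved BLA substrate after 4 h stimulation; 0% = S1P-stimulated wells and 100% = unstimulated DMSO-only wells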
# * hit, by the source's call; . = no result shown.
SMILES,Arbovirus anti,S1P4 antag,Redox H2O2 prof,S1P4 ag,p97 inhibitor,S1P3 antag
COc1ccc(-c2cc3nc(-c4ccccc4)cc(N4CCC5(CC4)OCCO5)n3n2)cc1,5.5,-38.6,1.6,0.9,-6.3,54.3*
O=C(Nc1nc2c(s1)CCCC2)c1ccc(Br)s1,37.7*,-19.9,-1.4,0.3,-0.4,22.2
C/C=C/c1ccc(OCCCCOc2ccccc2C(C)=O)c(OC)c1,35.7*,-7.0,0.3,0.6,-1.7,8.1
Cc1ccc(NC(=O)CSc2nc3ccccc3c(=O)n2CCCN2CCCCC2)cc1C,-32.1,1.3,0.0,-2.0,-3.6,.
COc1ccc2[nH]c(=O)c(CN(CCCN(C)C)C(=O)Nc3ccc(F)cc3)cc2c1,30.3*,-34.9,0.5,-0.6,5.0,17.2
CCSc1nnc(NC(=O)c2ccc(Br)s2)s1,31.0*,-12.9,1.0,0.7,2.1,-1.7
O=C(Nc1nncs1)c1ccc(S(=O)(=O)c2ccccc2)cc1,3.4,-17.2,-0.8,1.6,1.0,.
S=C(NCc1cccs1)NCC1CCCO1 (stereo unspecified),5.2,-1.1,-1.6,-2.0,-3.6,-0.8
Cc1ccc(NC(=O)CCn2c(=O)[nH]c3ccsc3c2=O)cc1,0.6,-10.5,0.0,1.5,6.2,3.0
Cc1cc(C)cc(N(CCC#N)C(=O)CSc2nc3nc(C)cc(C)n3n2)c1,1.8,20.3,1.6,-0.3,1.5,-0.8
CCCOP(=O)(c1ccc(N(C)C)cc1)C(Nc1ccccc1)c1ccc(C)cc1 (stereo unspecified),.,8.2,.,-0.5,-9.2,10.4
CC1=CC2=NC(=O)/C(=C\c3cc(C)n(-c4ccc(F)cc4)c3C)C(=N)N2O1,3.6,-14.8,-0.5,-1.8,-6.5,-18.5
C/C(=N\NC(=O)c1c(Cl)c(C)nn1C)c1ccc(NC(=O)c2ccncc2)cc1,40.6*,-21.7,-1.2,-1.2,-5.0,-1.4
Nc1nnc(CCS(=O)(=O)c2cc(Cl)ccc2Cl)s1,8.2,-16.4,-0.5,0.6,-4.5,76.7*
CCOC(=O)c1ccc(N=c2sc(C(=O)OC)cc(=O)n2CCCN2CCOCC2)cc1,2.0,59.8*,-0.8,0.3,2.7,0.6
CC(O)CNCc1ccccc1C(F)(F)F (stereo unspecified),4.0,-0.3,0.5,-0.2,-1.1,-20.7
CCCCOc1ncnc2c1[nH]c1ccc(C)cc12,.,-10.1,.,2.4,-0.1,10.0
Cc1cccc2c1NC(=O)C2(c1ccc(O)cc1)c1ccc(O)cc1,4.0,98.4*,-7.9,-5.2,2.9,.
Cc1nc2c(C(=O)NCCC(C)C)c[nH]n2c(=O)c1Cl,35.5*,-6.3,0.4,2.9,2.5,-10.1
CN1CCc2c(sc(NC(=O)c3ccc(S(=O)(=O)N4CCc5ccccc54)cc3)c2C(N)=O)C1,.,0.2,.,5.0,14.7*,5.8
CCOc1ccc2c(c1)C(N(CCN1CCOCC1)C(=O)Nc1ccccc1)CC(C)(C)O2 (stereo unspecified),4.8,-14.1,0.7,0.0,0.0,5.8
CCCC(=O)Nc1cccc(NC(=O)c2ccc([N+](=O)[O-])cc2Cl)c1,45.1*,-17.6,0.0,-0.3,2.9,0.2
Cc1ccc2nc3c(cc2c1)CN(Cc1ccco1)C(=NCC1CCCO1)S3 (stereo unspecified),-16.8,10.6,2.6,0.9,2.1,35.3
CC(C)CCNC(=O)CCCc1ccccc1,-7.2,-16.9,-1.8,-1.1,-7.5,-33.1
COc1ccccc1-n1c(C)cc(/C=C2/C(=N)N3C(=NC2=O)SN=C3S(C)(=O)=O)c1C,35.5*,-2.1,-1.1,0.5,0.8,6.5
Clc1ccc(Cc2noc(CN3CCN(c4ccccc4)CC3)n2)c(Cl)c1,18.0,-12.0,-0.2,0.6,-6.2,14.5
COc1ccc(-c2nc(NC(=O)c3ccc(OCC(=O)N4CCOCC4)c(OC)c3)sc2C)cc1,44.7*,-13.0,0.0,0.4,0.7,4.5
CC1(C)CC(c2nc(-c3ccc(Br)cc3)cs2)CCS1 (stereo unspecified),10.0,-15.5,4.0,1.6,-5.2,2.8
CC1(C)CC(c2nc(-c3ccc(Cl)cc3)cs2)CCS1 (stereo unspecified),-11.1,-15.2,-8.6,0.3,18.3*,.
